Records with an inconclusive call do not appear. Unmarked numbers belong to inactive results. Active and inactive are the calls of the source. Calls follow the shape of the dose curve; as a rule, active = well fitted activation curve with a large enough effect; inconclusive = small, poorly fitted or top-dose-only effect; inactive = flat fitted curve, though single readings scatter.

The target in this assay is Luciferin 4-monooxygenase (Photinus pyralis) (UniProt P08659). Nature of the assay: FLuc inhibitory activity for the follow-up compounds in a cell-based translational read-through assay (72 hour incubation). To be noted: GripTite 293 FLucUGA read-through, luminescence; series mostly up to 38.3 µM; activation (luciferase signal increase): at the top concentration. From the text: NCGC Assay Overview: Firefly (Photinus pyralis) luciferase is one of the most commonly used transcriptional reporters. It is considered one of the more dynamically responsive reporters - that is, responsive to changes in reporter transcription - as it requires no post-translational modifications and is enzymatically active directly after protein synthesis (Wood, 1998). With no endogenous expression in mammalian cells and without the requirement of external excitation, it offers very little background signal, thus generally providing excellent signal to background for most assays. Previous profiling work to determine the prevalence of compounds that affect FLuc enzymatic activity (PubChem AID 411) identified that ~3% of the MLSMR library (then at ~72K) inhibited FLuc (Auld et al., 2008). […] Of the compounds identified in this profile that inhibited FLuc, 151 compounds were selected for further analysis, in an effort to better understand their mode of inhibiting FLuc. The assay described here was to determine the activity of the compounds in a cell-based firefly luciferase reporter gene assay originally designed to identify compounds that enchanced translational read-through of a FLuc cDNA that contained a premature stop codon (Auld et al., 2009; Auld et al., 2010). Compounds that enhance translational read-through or compounds that stabilize FLuc intracellularly are identified as active compounds in the assay.
Chain of Luciferin 4-monooxygenase (Photinus pyralis) (P08659 whole entry, looked up): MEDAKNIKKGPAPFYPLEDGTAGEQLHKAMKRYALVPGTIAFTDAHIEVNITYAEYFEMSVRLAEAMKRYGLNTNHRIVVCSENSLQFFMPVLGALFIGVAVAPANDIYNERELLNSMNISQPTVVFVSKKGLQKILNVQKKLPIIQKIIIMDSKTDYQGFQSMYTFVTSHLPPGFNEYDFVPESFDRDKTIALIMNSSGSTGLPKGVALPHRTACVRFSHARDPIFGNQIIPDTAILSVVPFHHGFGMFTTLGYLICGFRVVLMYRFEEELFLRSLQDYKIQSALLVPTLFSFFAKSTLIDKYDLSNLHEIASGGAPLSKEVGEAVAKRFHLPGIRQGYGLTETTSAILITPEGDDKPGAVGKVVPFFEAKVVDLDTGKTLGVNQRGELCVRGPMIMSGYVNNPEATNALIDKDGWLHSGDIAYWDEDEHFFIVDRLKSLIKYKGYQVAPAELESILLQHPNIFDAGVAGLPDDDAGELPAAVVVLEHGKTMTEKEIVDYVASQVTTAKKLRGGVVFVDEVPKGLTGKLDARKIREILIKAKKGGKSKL
NCGC Assay Protocol Summary: Reagents: Transient transfection of FlucUGA construct: TransFast Transfection Reagent (Promega #E2431); FLucUGA construct (refer to Auld et al., 2009) #GripTite 293 MSR Cell Line (Invitrogen #R795-07) #Complete growth media: DMEM (Invitrogen #11965), 10% HIFBS, 0.1mM MEM NEAA, 5mL/L pen-strep (of 5000U/mL stock), 600ug/mL Geneticin #Assay media: DMEM without phenol red (Invitrogen #21063), 5% charcoal-stripped HIFBS (Hyclone #SH30071.03), 0.1mM MEM NEAA In-house detection reagent: 300mM Tris-HCl, 300mM Trizma base, 300mM MgCl, 1% Triton-X100, 5mM DTT, 500uM Coenzyme A trilithium salt (Sigma #C3019),450uM ATP (Sigma #A7699), 1mM D-luciferin sodium salt monohydrate (Biosynth #L8240) Control compounds used were two known firefly luciferase inhibitors (3-(5-(3-chlorophenyl)-1,2,4-oxadiazol-3-yl)benzoic acid and 5-(2-fluorophenyl)-3-phenyl-1,2,4-oxadiazole), and DMSO. Assay Summary: Transient transfection of FlucUGA construct: Day 1: GripTite cells were plated in T175 flasks at a density of 1.75 x 10^7 cells/T175 flask in complete growth media without Geneticin and allowed to grow ON in a 37 degrees Celsius incubator. Day 2: Cells in T175 flask were transfected - with 10ug of DNA and 30uL Transfast in 12mL complete growth media without serum and without Geneticin for 4 hours at 37 degrees Celsius. After incubation, cells were trypsinized, spun down, and resuspended to a concentration of 3.3 x 10^5 cells/mL in assay media. 6uL of cells in assay buffer were dispensed at 2000cells/well (3.3 x 10^5 cells/mL) into Greiner solid-white TC-treated 1536-well plates using a Multidrop Combi (Thermo Fisher Scientific). Plates were incubated for one hour at 37 degree Celsius, 95% humidity, 5% CO2. These assay plates were then treated with 23nL of compound or DMSO using a Kalypsys pin tool, which allows for delivery of a 12-point titration of each compound to the assay plate, with a final compound concentration ranging from approximately ~38uM to 0.2nM. Assay plates were then incubated for 72 hours. After incubation, plates were washed three times with DPBS (7uL/well). After the third wash, 6uL of DPBS was added to each well. 3uL of 3X luciferase detection reagent was then added to each well using a flying reagent dispenser (FRD). After a 15 minute incubation to allow for cell lysis, luciferase activity was measured using a ViewLux CCD imager (PerkinElmer), with an average exposure time of 2-12 seconds.
Consider `Cc1ccc(C(=O)O/N=C(\N)c2ccccn2)cc1`, for which the Potency is 2250 nM (active). Consider `O=C(Nc1ccccc1C(=O)O)c1ccc(NC(=O)C2CC2)cc1`, for which the “activation (luciferase signal increase)” value is 0.322%. On the same count and under the same terms, the result for `O=C(Cc1ccccc1)Nc1ccc(C(=O)Nc2ccccc2C(=O)O)cc1` reads -3.79%; that for `COc1ccc(C(=O)Nc2cccc(C(=O)O)c2)cc1S(=O)(=O)N1CCCC1`, 3.95%. For `COc1ccc2nc(NC(=O)c3ccco3)sc2c1`, the Potency was 634 nM (active). On the same count and under the same terms, the result for `CCn1c(C)nc2cc(-c3nc4n(n3)Cc3ccccc3-4)ccc21` reads 79.8 nM (active). `Cc1c(NS(C)(=O)=O)cccc1-c1nc2ccccc2s1`: the “activation (luciferase signal increase)” value was -0.265%. `CCOc1ccc2nc(NC(=O)c3cc([N+](=O)[O-])ccc3N3CCOCC3)sc2c1`: the “activation (luciferase signal increase)” value is -8.35%.

As to `O=C(Nc1ccccc1C(=O)O)c1cccc(S(=O)(=O)N2CCCC2)c1`, the “activation (luciferase signal increase)” value is 4.36%. On the same count and under the same terms, the result for `Cc1c(NC(=O)C(C)(C)C)cccc1-c1nc2ccccc2s1` reads 16%. `Cc1ccc(C(=O)Nc2cccc(C(=O)O)c2)cc1S(=O)(=O)N1CCOCC1`: the Potency was 11300 nM (active).

Turning to `O=C(O)c1cccc(NC(=O)c2cccc(S(=O)(=O)N3CCc4ccccc4C3)c2)c1`, the “activation (luciferase signal increase)” value was 11%.

For `COc1ccc(-c2cccc(C(=O)Nc3cccc(C(=O)O)c3)c2)cc1`, the Potency was 12600 nM (active).

In the case of `COc1c(C)cccc1C(=O)Nc1ccc(-c2nc3ccccc3s2)c(Cl)c1`, the “activation (luciferase signal increase)” value is 0.556%. For the compound `COc1ccc(C(=O)Nc2ccccc2-c2nc3ccccc3s2)c(OC)c1`, the “activation (luciferase signal increase)” value is 2%. Take `COc1cccc(-c2nc3ccccc3s2)c1`: the Potency is 3560 nM (active).
